Tau fluor counter = counter-screen for tau fibril formation inhibitors. tau K18 P301L Alexa594 fluorescence, heparin fibrillization. Potency, µM (titrated, usually from 57.7 µM). 280,000 compounds, 0.93% hits; also: nearly all actives have a fitted effect of over 55% in size
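Human tau K18 P301L (15 uM unlabeled, 0.24 uM Alexa 594-labeled) in 100 mM sodium acetate pH 7 with 20 uM heparin, 6 hr at 37 C. ThT 30 uM added, 1 hr ambient; Alexa 594 FP and total fluorescence read at 555/632 nm.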
Tau fibril FP = tau fibrillization inhibition (FP). P10636. K18 P301L tau heparin fibrillization, Alexa594 FP, 6 h. Potency, µM (top dose mostly 57.7 µM), hits mostly inhibitors. 280,000 compounds, 0.39% hits. AID 1468; also: nearly all actives have a fitted effect of over 55% in size
Target sequence (P10636 561-689 P618L limits assumed): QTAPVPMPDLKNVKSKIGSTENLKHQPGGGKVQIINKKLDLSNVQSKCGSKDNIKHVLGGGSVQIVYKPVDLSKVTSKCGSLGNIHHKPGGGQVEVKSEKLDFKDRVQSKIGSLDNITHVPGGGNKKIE
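Heparin (20 uM) drove fibril formation of recombinant tau K18 P301L, 15 uM unlabeled with 0.24 uM Alexa 594 label, for 6 hr at 37 C in 100 mM sodium acetate pH 7. Fluorescence polarization (555/632 nm) read 1 hr after 30 uM ThT.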
Coupling enz = inhibits coupling enzyme system, counter-screen for aldolase hits; activity change, negative = inhibition, % at 58.2 µM, hits read low; 290,000 compounds, 0.67% hits; coupling enzyme system counterscreen, AmpLite Red fluorescence; in the data active = activity change below about -30%
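Coupling enzymes only (glyceraldehyde-3-phosphate) + compound, at 57.5 uM final, 10 min RT; add substrate/coupling/AmpLite Red mix, 20 min RT; fluorescence ex 525/em 598 nm. Actives flag coupling-system interference.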
Tau ThT inhib = tau fibrillization inhibition (ThT binding) | P10636 | recombinant tau K18 P301L (four-repeat tau fragment), heparin-induced fibrillization, ThT fluorescence | Potency, µM (titrated, usually from 57.4 µM), most hits filed as inhibitors | 270,000 compounds, 2.1% hits | AID 1460; also: nearly all actives have a fitted effect of over 55% in size
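Tau K18 P301L fragment (15 uM unlabeled plus 0.24 uM Alexa 594-labeled) in 100 mM sodium acetate pH 7 with compound, fibrillization induced by 20 uM heparin for 6 hr at 37 C. Thioflavin T (30 uM) added, fluorescence read after 1 hr (ex 450, em 510 nm).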
Sfp inh = Sfp phosphopantetheinyl transferase inhibition; Q9F4F7; Biochemical Sfp PPTase activity, qHTS; Potency, µM, hits mostly inhibitors; 310,000 compounds, 3.5% hits; AID 1490;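 also: the enzyme is Sfp with the accession as filed and its product quenches rhodamine fluorescence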
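Step 1, compound plus 15 nM Sfp-PPTase, 15 min, room temperature. Step 2, add rhodamine-CoA (5 uM) and BHQ-2-YbbR (12.5 uM). Step 3, read 525/598 nm fluorescence at 0 and 30 min.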
A number is an active result; - = inactive; ? = inconclusive; . = not tested or not shown; ! = repeats disagree; [ ] = another dose, or the depositor's remark. In the library only some 5.2% were active in any assay of this set; here they are far more common. Unless noted, calls follow the shape of the dose curve; as a rule, active = well fitted curve in the direction sought with a large enough effect; inconclusive = small, poorly fitted or top-dose-only effect, or another doubt; inactive = no such curve, though single readings can be large; an effect the other way counts as inactive or inconclusive.

SMILES	Tau fluor counter	Tau fibril FP	Coupling enz	Tau ThT inhib	Sfp inh
S=c1[nH]nc(COc2ccccc2)n1/N=C/c1ccc(Cl)c(Cl)c1	.	.	-	.	56.2µM
Cc1ccccc1NC(=O)C(=O)NCC1(c2ccccc2)CCCC1	-	-	.	-	.
N#C/C(=N\Nc1cccc(Cl)c1)C(=O)c1ccccc1	?	-	-	10µM	-
CCC(=O)N(CCC(c1ccccc1)c1ccco1)Cc1cccs1 (stereo unspecified)	-	-	-	?	50.1µM
Cc1nc(-c2coc3c(O)c(O)ccc3c2=O)cs1	?	-	-	?	?
CCCCN(CC)Cc1ccc(CNC(=S)Nc2c(C)cc(C)cc2C)o1	-	-	-	-	45µM
CCN(CC)S(=O)(=O)c1ccc(NC(=O)Nc2cccc(C(F)(F)F)c2)cc1	?	7.9µM	-	-	?
NS(=O)(=O)c1ccc(N=Nc2c(O)c(C(=O)O)cc3ccccc23)cc1	?	?	-	5µM	?
CC(=O)Nc1ccc(-c2csc(Nc3cc(C)ccn3)n2)cc1	16µM[quencher]	-	-	7.1µM	-
O=C(CCC(=O)Nc1ccccc1)N/N=C/c1ccncc1	-	-	-	?	?
Cc1cccc(-n2ccnc2SCC(=O)Nc2cccc3ccccc23)c1	-	-	.	-	.
N#CC1=C(N)NC(SCc2ccccc2)=C(C#N)C12CCCC2	?	-	-	-	-
Oc1c(C=Nc2ccccc2)sc(=S)n1Cc1ccccc1	?	-	-	-	-
CC1CCN(c2nn3c(=O)c(C(=O)NCCc4ccc(Cl)cc4)cnc3s2)CC1	-	-	.	-	.
Cc1cc(NS(=O)(=O)c2ccccc2)c(C)c(Cl)c1O	-	-	-	-	-
CCCOc1ccc(N)cc1N	11.2µM[quencher]	7.08µM	-66.0	3.16µM	44.7µM
Cc1ccc2oc(=O)c(/C=C(\O)C(C)(C)C)nc2c1	-	-	-	?	56.2µM
CCc1c(C)sc(NC(=O)Cn2nc(C(F)(F)F)c3c2CCCC3)c1C#N	-	-	-	-	40µM
CCOc1ccc(-c2cc(-c3nc(-c4ccc(C)cc4)no3)[nH]n2)cc1	-	?	.	-	.
CCCn1nnc(NC(=S)NC(=O)/C=C/c2ccco2)n1	-	?	-	?	56µM
O=C1C(C2=C(O)c3ccccc3C2=O)=Nc2ccccc21	?	?	-	7.1µM	56µM
N#CC1=C(N)SC(N)=C(C#N)C1c1cccc(Oc2ccccc2)c1	?	-	-	?	28µM
CCn1c(SCC(=O)c2ccc(Cl)cc2)nnc1-c1ccoc1C	-	?	-	?	-
CCOC(=O)c1c(C)c(-c2ccccc2)n(CC(=O)Nc2cc(C)ccc2OC)c1C	-	-	.	-	.
CCCCCC(C)N (stereo unspecified)	-	-	-	-	-
SMILES	Tau fluor counter	Tau fibril FP	Coupling enz	Tau ThT inhib	Sfp inh
C[C@]12C=CC(=O)N[C@@H]1CC[C@@H]1C2CC[C@]2(C)C(C(=O)Nc3cc(C(F)(F)F)ccc3C(F)(F)F)CC[C@@H]12 (stereo partly specified)	.	.	.	.	-
COc1cccc(/C=C/C2=CC3(C)CC2(C)C(c2cccc(OC)c2)CC3=O)c1 (stereo unspecified)	-[11.6 µM]	-[11.6 µM]	-	-[11.5 µM]	-
CC(C)(C)Nc1nc(C#N)nc(Nc2ccccc2)n1	.	.	-	.	.
CCC(Nc1ncnc2ccc(-c3c(C)noc3C)cc12)c1ccccc1 (stereo unspecified)	.	.	-	.	-
Cc1ccccc1CN1CCN(CC2CC3C=CC2C3)CC1 (stereo unspecified)	-	-	-	-	79µM
ONCc1ccccc1	.	.	-	.	13µM
COc1ccc(C)cc1NC(=O)CSc1ccc(-c2ccco2)nn1	.	.	.	.	18µM
CSc1nc2c(c(=O)[nH]1)C(c1ccccc1)C1=C(CC(C)(C)CC1=O)N2 (stereo unspecified)	-	-	-	-	-
Cc1nc(C)c(-c2csc(NCc3ccccc3)n2)s1	-	-	-	-	56.2µM
OCC(O)C(O)C(O)C(O)C1NCCS1 (stereo unspecified)	-	?	-	20µM	-
CCN(CC)CCNC(=O)c1ccc(NC(=O)c2cn(-c3ccccc3)nc2-c2cccs2)cc1	?	10µM	-	-	?
COc1ccccc1NC(=O)C1=C(C)Nc2nc(-c3ccco3)nn2C1c1cccc(C)c1 (stereo unspecified)	?	-	.	-	.
COc1ccccc1CN(Cc1cc2cc3c(cc2[nH]c1=O)OCCO3)Cc1nnnn1Cc1ccco1	-	-	-	-	12.6µM
CCOC(=O)N1CCC(=NNc2ccc(S(=O)(=O)N3CCOCC3)cc2[N+](=O)[O-])CC1	-	?	-	?	-
NS(=O)(=O)c1ccc(NC(=S)NC(=O)c2ccc(Br)o2)cc1	-	?	-	-	56µM
COc1ccc(-c2cccc(NS(=O)(=O)c3ccc(C)s3)c2)nn1	-	-	.	-	.
C=CCn1c(O)c(N=NC(=O)OC(C)(C)C)c2ccccc21	-	-	-	-	-
COc1cc(NC(=O)Nc2ccccc2)c(OC)cc1NC(=O)CN1CCCCC1	28.2µM[quencher]	?	-	?	-
Cc1cccc(N2C(=O)C(Cl)=C(N3CCOCC3)C2=O)c1	?	25µM	-	16µM	3.5µM
CC[n+]1c(/C=C/Nc2ccccc2)sc2ccccc21	28µM[fluorescent]	-	-	?	-
CC#CCN1c2ccccc2[C@]23C[C@@H](C(=O)OC)N(C(=O)COCc4ccccc4)C2=NC(C(=O)OC)=C(C(=O)OC)[C@H]13	-[11.6 µM]	-[11.6 µM]	-	-[11.5 µM]	-
O=C(O)CCSc1ccccn1	-	-	-	-	50µM
CCc1n[nH]c(=S)n1/N=C/c1ccc(N(CC)CC)cc1	-	-	-	?	-
COc1ccc(C(O)C2=CCCC2=O)cc1 (stereo unspecified)	-	-	-	-	-
Cc1ccc(N=Nc2c(O)n(CN3CCOCC3)c3ccccc23)cc1	-	-	-	?	-
CCOC(=O)c1c(Nc2ccccc2)sc(/C=C2\C=Nc3ccccc32)c1O	?	-	-	-	-

High-throughput results deposited in PubChem by National Center for Advancing Translational Sciences (NCATS).
